The results in this text go back to ChEMBL document CHEMBL1961873, “Compounds: GSK PKIS; Assays: Nanosyn kinase panel” (2012).

Test [1] has as its target T1, Serine/threonine-protein kinase Nek9 (Homo sapiens) (UniProt Q8TD19).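 Also: each value is a mean percent inhibition of NEK9.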
T1 sequence (whole entry): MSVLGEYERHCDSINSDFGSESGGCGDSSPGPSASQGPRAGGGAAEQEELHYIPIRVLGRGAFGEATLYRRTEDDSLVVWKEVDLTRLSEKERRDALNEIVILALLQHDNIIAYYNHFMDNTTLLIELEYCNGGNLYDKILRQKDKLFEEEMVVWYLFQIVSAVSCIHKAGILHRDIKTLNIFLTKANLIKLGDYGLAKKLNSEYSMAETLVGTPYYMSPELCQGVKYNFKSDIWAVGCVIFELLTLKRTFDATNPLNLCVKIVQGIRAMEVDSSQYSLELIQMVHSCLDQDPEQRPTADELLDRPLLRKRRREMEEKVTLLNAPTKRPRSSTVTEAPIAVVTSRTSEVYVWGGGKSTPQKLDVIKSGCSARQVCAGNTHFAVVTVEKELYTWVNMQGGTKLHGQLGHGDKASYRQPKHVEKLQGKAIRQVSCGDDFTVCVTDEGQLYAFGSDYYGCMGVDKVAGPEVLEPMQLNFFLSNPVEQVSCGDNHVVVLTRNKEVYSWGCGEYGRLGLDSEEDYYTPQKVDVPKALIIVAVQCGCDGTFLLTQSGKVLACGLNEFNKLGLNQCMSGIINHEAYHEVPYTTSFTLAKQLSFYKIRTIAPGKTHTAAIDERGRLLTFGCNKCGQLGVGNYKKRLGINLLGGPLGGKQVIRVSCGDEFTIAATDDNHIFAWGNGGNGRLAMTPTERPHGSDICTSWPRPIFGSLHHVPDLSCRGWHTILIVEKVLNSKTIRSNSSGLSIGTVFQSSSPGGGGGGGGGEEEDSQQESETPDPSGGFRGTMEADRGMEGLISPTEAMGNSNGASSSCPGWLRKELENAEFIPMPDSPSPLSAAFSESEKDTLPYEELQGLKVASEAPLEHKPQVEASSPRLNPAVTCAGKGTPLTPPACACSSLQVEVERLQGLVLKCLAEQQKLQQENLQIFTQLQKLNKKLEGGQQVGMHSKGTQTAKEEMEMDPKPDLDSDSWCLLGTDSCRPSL
Conditions: at 1 µM.

The target of test [2] is Serine/threonine-protein kinase PLK1 (Homo sapiens) (UniProt P53350). As to conditions: at 0.1 µM.
Test [3] shares this target. As to conditions: at 1 µM.
Test [4] addresses T2, Dual specificity protein kinase TTK (Homo sapiens) (UniProt P33981).
T2 sequence (whole entry): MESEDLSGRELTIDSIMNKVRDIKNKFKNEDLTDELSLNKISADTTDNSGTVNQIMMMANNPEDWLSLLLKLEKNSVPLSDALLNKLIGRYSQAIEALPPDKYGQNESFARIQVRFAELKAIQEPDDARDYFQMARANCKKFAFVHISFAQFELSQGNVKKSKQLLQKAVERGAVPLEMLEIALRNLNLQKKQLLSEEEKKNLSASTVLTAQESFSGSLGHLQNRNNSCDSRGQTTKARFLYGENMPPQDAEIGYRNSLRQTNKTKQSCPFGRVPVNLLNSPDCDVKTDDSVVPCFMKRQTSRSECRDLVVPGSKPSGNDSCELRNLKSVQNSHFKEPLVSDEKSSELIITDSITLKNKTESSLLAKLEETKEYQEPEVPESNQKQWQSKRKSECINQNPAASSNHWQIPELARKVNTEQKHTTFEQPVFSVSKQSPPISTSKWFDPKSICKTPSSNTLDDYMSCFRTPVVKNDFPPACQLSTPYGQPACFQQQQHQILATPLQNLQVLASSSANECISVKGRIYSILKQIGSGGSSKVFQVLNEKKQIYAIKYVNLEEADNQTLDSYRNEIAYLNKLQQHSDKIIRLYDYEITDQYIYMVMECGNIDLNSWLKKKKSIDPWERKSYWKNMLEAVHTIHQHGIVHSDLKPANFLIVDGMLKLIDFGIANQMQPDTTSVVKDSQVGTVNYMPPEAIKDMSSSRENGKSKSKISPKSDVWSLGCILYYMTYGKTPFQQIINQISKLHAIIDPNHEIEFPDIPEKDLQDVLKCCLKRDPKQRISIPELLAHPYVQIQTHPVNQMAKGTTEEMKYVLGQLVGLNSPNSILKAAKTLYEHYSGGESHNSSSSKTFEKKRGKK
Conditions: at 0.1 µM.

For test [5], the system named is T3, Receptor-type tyrosine-protein kinase FLT3 (Homo sapiens), P36888 [D835Y].
T3 sequence (whole entry): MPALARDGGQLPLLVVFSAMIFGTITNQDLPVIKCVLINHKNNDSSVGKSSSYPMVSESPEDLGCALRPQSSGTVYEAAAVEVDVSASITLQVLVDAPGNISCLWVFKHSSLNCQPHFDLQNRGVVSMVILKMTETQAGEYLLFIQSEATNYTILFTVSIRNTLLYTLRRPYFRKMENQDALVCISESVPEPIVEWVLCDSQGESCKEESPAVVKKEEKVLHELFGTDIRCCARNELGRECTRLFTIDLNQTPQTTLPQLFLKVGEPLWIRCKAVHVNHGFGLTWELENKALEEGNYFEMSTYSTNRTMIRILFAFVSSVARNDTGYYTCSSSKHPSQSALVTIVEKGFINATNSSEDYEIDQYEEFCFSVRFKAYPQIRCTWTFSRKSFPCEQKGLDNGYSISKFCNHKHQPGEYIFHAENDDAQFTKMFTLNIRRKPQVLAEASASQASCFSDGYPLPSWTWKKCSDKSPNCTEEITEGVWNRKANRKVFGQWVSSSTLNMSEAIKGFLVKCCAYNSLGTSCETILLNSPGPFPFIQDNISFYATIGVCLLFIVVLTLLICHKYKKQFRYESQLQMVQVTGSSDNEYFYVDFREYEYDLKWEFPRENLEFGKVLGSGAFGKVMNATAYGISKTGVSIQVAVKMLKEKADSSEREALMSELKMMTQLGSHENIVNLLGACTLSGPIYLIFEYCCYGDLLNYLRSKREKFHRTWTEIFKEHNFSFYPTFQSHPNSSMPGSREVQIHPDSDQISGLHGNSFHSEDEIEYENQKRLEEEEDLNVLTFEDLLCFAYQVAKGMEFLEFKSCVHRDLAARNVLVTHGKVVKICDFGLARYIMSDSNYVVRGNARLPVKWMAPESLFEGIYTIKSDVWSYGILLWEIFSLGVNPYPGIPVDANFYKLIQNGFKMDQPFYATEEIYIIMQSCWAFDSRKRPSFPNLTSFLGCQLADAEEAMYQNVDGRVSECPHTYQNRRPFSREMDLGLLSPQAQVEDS
As to conditions: at 1 µM.

In test [6] the target is Vascular endothelial growth factor receptor 3 (Homo sapiens) (UniProt P35916). As to conditions: at 0.1 µM.
Vascular endothelial growth factor receptor 3 (Homo sapiens), sequence (P35916 whole entry): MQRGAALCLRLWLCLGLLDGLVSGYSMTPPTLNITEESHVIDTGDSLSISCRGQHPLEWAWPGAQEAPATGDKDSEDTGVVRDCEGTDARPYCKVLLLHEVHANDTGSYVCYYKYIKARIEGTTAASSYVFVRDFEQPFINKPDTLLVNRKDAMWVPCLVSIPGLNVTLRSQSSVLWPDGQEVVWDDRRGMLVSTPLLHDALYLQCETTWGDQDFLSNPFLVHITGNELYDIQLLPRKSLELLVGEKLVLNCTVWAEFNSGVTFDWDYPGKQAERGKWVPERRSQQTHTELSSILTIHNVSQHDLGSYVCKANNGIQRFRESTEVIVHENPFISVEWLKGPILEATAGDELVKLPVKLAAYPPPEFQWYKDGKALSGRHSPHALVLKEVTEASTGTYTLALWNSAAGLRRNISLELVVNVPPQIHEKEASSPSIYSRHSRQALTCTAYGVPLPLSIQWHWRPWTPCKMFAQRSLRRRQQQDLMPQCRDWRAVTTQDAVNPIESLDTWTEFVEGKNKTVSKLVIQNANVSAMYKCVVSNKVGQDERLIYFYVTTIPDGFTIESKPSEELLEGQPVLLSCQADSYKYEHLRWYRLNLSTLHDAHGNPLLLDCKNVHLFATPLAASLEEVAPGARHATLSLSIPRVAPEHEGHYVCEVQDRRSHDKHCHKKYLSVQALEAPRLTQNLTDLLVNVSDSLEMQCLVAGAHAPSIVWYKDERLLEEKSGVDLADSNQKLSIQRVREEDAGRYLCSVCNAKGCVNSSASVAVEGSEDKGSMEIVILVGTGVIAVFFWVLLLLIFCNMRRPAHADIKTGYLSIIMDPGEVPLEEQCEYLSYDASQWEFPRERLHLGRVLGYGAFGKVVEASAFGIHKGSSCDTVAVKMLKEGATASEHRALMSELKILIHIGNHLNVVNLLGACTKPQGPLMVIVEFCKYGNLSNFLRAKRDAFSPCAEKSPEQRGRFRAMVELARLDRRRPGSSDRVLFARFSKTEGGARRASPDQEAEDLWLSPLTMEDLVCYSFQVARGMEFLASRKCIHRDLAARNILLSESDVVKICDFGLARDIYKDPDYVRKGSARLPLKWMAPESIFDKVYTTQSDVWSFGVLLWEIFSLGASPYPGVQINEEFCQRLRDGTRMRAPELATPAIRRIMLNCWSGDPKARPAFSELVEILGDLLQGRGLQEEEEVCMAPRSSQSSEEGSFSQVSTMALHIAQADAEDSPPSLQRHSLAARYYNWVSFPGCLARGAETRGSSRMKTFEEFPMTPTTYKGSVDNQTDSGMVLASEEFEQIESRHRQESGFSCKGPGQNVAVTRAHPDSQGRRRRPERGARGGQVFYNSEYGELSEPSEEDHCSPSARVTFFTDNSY
For test [7] the target is unchanged. Conditions: at 1 µM.
Test [8] deals with Macrophage colony-stimulating factor 1 receptor (Homo sapiens) (UniProt P07333). As to conditions: at 0.1 µM.
Macrophage colony-stimulating factor 1 receptor (Homo sapiens), sequence (P07333 whole entry): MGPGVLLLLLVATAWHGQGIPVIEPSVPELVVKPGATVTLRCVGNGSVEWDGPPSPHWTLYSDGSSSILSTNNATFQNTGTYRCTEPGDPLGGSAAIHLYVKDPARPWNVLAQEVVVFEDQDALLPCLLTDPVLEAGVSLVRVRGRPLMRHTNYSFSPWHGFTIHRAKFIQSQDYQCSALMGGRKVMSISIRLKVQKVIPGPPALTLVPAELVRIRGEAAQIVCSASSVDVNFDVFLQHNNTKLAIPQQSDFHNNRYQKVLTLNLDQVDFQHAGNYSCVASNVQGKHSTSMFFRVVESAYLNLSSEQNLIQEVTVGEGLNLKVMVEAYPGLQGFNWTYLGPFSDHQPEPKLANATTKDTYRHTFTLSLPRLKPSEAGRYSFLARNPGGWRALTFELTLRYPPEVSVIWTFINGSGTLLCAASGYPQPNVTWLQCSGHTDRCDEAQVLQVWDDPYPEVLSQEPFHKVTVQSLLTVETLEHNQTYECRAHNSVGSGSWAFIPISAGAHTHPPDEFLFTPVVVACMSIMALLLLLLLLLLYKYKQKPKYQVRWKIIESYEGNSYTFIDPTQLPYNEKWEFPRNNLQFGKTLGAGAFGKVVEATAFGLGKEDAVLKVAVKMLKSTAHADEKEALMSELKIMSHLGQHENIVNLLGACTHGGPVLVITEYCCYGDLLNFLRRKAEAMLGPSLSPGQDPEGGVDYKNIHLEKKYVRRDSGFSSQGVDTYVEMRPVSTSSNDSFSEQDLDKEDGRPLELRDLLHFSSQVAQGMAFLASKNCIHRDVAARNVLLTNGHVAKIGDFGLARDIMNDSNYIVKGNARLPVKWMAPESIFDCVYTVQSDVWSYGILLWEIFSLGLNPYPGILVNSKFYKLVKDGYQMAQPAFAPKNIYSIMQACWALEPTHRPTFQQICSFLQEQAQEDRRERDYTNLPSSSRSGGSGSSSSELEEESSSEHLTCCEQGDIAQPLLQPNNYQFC
Test [9] has the same target. Conditions: at 1 µM.
Test [10] addresses Tyrosine-protein kinase Fyn (Homo sapiens) (UniProt P06241). Conditions: at 0.1 µM.
The target is the same in test [11]. Conditions: at 1 µM.
The target in test [12] is Tyrosine-protein kinase HCK (Homo sapiens) (UniProt P08631). As to conditions: at 0.1 µM.
Test [13] shares this target. Conditions: at 1 µM.
Test [14] deals with Insulin-like growth factor 1 receptor (Homo sapiens) (UniProt P08069). As to conditions: at 0.1 µM.
Insulin-like growth factor 1 receptor (Homo sapiens), sequence (P08069 31-736 limits assumed): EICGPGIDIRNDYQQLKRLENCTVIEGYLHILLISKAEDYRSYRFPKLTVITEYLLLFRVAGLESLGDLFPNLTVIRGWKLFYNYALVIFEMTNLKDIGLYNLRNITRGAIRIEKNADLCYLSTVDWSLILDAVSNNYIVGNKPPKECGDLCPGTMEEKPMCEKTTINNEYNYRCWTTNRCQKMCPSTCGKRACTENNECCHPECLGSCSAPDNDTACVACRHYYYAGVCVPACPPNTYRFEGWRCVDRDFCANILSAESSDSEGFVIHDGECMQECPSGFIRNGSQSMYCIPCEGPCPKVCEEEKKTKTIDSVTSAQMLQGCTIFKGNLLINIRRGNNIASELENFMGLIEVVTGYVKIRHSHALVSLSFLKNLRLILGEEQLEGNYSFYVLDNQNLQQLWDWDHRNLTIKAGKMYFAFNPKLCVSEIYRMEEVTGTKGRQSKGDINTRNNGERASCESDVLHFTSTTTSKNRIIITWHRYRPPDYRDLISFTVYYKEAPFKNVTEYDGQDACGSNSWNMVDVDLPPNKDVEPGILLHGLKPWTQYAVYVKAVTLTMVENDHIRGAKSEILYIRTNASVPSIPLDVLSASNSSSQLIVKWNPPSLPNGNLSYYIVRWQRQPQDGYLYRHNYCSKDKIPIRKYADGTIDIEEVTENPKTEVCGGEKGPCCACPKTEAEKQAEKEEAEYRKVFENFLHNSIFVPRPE
Insulin-like growth factor 1 receptor (Homo sapiens), sequence (P08069 741-1367 limits assumed): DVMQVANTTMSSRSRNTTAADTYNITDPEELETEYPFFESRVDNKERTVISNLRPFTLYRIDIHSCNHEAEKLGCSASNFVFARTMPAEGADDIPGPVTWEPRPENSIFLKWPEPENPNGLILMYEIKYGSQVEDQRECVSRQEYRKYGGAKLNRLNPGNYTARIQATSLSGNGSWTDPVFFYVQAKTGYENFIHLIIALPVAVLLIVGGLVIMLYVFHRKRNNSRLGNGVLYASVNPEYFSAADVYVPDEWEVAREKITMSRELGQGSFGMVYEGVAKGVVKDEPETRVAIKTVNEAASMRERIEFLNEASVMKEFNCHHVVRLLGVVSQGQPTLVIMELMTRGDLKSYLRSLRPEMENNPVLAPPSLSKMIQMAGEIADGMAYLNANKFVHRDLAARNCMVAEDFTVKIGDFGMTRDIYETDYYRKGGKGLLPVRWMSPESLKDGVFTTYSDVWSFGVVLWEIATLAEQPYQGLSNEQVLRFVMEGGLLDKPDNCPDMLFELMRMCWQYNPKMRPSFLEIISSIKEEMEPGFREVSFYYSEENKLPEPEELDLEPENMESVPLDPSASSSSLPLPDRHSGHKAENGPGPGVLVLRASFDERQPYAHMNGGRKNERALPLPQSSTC
The target is the same in test [15]. Conditions: at 1 µM.
For test [16], the target named is Insulin receptor (Homo sapiens) (UniProt P06213). As to conditions: at 0.1 µM.
Test [17] has the same target. Conditions: at 1 µM.
Test [18] deals with Insulin receptor-related protein (Homo sapiens) (UniProt P14616). Conditions: at 0.1 µM.
Insulin receptor-related protein (Homo sapiens), sequence (P14616 27-742 limits assumed): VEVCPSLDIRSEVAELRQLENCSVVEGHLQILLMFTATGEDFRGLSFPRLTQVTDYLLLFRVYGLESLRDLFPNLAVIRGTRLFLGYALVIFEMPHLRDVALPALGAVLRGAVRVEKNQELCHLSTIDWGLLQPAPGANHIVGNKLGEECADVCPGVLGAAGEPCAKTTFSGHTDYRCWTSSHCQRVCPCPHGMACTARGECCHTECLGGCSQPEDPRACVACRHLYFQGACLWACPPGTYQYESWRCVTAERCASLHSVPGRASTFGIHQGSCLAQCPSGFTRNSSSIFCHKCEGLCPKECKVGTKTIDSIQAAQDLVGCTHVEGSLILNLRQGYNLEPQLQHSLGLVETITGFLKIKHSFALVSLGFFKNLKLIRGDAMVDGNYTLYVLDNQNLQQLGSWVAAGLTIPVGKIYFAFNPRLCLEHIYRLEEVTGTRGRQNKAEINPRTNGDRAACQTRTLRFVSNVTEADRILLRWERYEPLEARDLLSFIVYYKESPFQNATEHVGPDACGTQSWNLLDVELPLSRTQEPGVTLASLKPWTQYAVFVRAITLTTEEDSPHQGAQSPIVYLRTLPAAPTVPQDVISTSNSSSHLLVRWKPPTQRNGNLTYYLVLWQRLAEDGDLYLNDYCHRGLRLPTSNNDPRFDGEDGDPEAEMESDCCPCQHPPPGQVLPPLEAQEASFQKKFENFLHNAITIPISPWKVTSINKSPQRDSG
Insulin receptor-related protein (Homo sapiens), sequence (P14616 747-1297 limits assumed): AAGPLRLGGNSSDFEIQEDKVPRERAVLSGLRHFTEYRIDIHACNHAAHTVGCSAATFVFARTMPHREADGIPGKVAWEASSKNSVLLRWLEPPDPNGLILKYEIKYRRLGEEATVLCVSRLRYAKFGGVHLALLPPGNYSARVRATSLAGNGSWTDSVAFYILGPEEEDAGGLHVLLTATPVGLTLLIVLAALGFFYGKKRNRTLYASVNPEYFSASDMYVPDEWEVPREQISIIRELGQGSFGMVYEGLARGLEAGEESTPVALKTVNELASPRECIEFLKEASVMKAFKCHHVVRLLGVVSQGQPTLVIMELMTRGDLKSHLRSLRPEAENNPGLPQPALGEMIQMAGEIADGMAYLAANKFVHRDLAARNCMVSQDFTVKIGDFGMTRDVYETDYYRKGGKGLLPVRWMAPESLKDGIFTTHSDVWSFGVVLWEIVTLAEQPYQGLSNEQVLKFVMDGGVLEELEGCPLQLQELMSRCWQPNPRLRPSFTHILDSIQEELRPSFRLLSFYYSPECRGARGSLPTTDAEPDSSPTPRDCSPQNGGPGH
Test [19] shares this target. As to conditions: at 1 µM.
The target in test [20] is T4, Tyrosine-protein kinase ITK/TSK (Homo sapiens) (UniProt Q08881).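 Also: mean percent inhibition of ITK from the GSK PKIS screen.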
T4 sequence (whole entry): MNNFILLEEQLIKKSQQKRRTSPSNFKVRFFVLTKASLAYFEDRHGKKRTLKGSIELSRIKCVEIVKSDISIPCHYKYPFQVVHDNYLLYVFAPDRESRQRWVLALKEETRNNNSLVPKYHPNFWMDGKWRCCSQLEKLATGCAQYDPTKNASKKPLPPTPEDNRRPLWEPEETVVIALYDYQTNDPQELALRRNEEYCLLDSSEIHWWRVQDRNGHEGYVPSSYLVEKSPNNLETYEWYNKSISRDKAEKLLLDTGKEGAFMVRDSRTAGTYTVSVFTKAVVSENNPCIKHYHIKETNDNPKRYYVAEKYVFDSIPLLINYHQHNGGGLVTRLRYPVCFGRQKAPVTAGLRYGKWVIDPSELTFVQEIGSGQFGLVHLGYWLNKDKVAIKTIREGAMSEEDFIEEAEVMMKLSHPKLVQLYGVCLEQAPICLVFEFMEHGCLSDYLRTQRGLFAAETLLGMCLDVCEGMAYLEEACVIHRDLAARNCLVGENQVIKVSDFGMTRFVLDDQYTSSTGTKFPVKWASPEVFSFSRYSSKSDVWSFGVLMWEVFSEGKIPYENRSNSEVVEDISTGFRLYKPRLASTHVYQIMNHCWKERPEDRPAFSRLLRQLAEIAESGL
Conditions: at 0.1 µM.

As to `COc1cccc(COc2cc(-n3cnc4ccccc43)sc2C(N)=O)c1`, the inhibition in test [1] was 8.39%; in test [2] it was 66.5%; in test [3] it was 92.2%; in test [4], 3.72%; in [5], -4.13%; in [6], -2.19%. Besides, the inhibition is 4.75% in test [7]; -8.31% in test [8]; -1.4% in test [9]; 0% in test [10]; 2.15% in test [11]; -1.32% in [12]. The inhibition in [13] is -0.98%; in test [14] it was -3.85%; in test [15], -1.64%; in test [16], -3.2%; in test [17], 0.19%; in test [18] it was -0.6%. For the same compound, the inhibition is -1.17% in test [19] and -2.19% in test [20].
Turning to `NS(=O)(=O)c1ccc(N/C=C2\C(=O)Nc3ccc4ncsc4c32)cc1`, the inhibition in test [1] was found to be 22.4%; in [2], 4.2%; in test [3] it was 4.96%; in test [4], 40.1%; in test [5], 81.1%; in [6], 38.2%. The inhibition was 93.1% in test [7]; 29.5% in test [8]; 58.6% in test [9]; 2.85% in test [10]; 9.66% in test [11]; 9.53% in [12]. For the same compound, the inhibition was determined as 28.9% in test [13]; 16% in test [14]; 19.4% in test [15]; 0.99% in test [16]; 11.7% in test [17]; 0.69% in test [18]. Besides, the inhibition stood at 4.17% in [19] and 1.17% in test [20].
With `Nc1nonc1-c1nc2cnccc2n1C1CCCCC1`, the inhibition was -2.86% in [1]; -2.48% in [2]; -0.5% in [3]; -1.57% in test [4]; 19.7% in test [5]; 4.11% in [6]. Further, the inhibition in [7] was 16.7%; in test [8], 27.4%; in [9] it was 76.3%; in test [10], 2.06%; in test [11] it was 4.39%; in test [12], -1%. In addition, the inhibition is 0.66% in [13]; -3.43% in [14]; -0.98% in [15]; -0.54% in [16]; -0.22% in [17]; -2.35% in test [18]. Besides, the inhibition in test [19] was -3.62%; in [20] it was -0.34%.

For orientation: inhibition means the relative decrease from the control value, in per cent.
